Assay results reported in PubChem BioAssay AID1845 (The Scripps Research Institute Molecular Screening Center, 2009).
Hit rate of the full screen: of about 290,000 compounds, about 490 (0.17%) were called active. Many of the other results were omitted from the sample, so actives are more common in it than they were. Values without a mark were called inactive. Cut-off read from the data, not from the text of the source: active = inhibition above about 37%; inactive = the rest.

Experiment: compounds displacing fluorescent DNA intercalator, primary screen, artefact control for HCV NS3 helicase inhibitor project, biochemical, FID fluorescence (AID 1845);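 note: 0% = vehicle and 100% = reference compound; higher means more ethidium bromide displaced from hairpin DNA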
Conditions: DNA fluorescent intercalator displacement, at 7.9 µM, hits give high values

With `Cn1ccc(=Nc2ccc(NC(=O)c3ccc(N=c4ccn(C)c5ccc([N+](=O)[O-])cc45)cc3)cc2)cc1` as the molecule, how does the inhibition read?
Its inhibition is 99% (active).

For `CC(NC(=O)CNC(=O)Cc1cccc2ccccc12)c1ccc(S(N)(=O)=O)cc1` (stereo not given), which inhibition is on record?
Its inhibition is -27.1%.

For `Cc1c2cnn(CC(=O)NCCCN3CC(C)CC(C)C3)c(=O)c2c(C)n1Cc1ccc(Cl)cc1` (stereo not given), which inhibition is on record?
The inhibition was 37.1% (active).

For `Cn1c(=O)c2ccccc2n(CC(=O)Nc2ccc3c(c2)OCCO3)c1=O`, which inhibition is on record?
Its inhibition is -7.1%.

With `Cc1ccccc1C(=O)N1CCN(c2ccc(NC(=O)c3cccs3)cc2)CC1` as the molecule, how does the inhibition read?
The inhibition was -49.5%.

Which inhibition does the source give for `Clc1cc(NC2CCCCC2)ncn1` here?
The inhibition was -15.2%.

With `COc1ccc(CC(=O)NC2CCSc3ccccc32)cc1OC` (stereo not given) as the molecule, how does the inhibition read?
The inhibition was -19.9%.

For `O=C(NC1CCCCC1)C1CCC(CNS(=O)(=O)c2ccccc2)CC1` (stereo not given), which inhibition is on record?
Its inhibition is -36.5%.

For `c1ccc2cc3c(NCCN4CCOCC4)ccnc3cc2c1`, which inhibition is on record?
Its inhibition is 63.9% (active).

For `COc1ccc(/C=C2\SC(=O)N(CCC(=O)NC3CCS(=O)(=O)C3)C2=O)cc1` (stereo not given), which inhibition is on record?
The inhibition was -25.1%.

With `CCN(CC)CCCNC(=O)Cn1cnc2sc(C)c(S(=O)(=O)N3CCN(c4ncccn4)CC3)c2c1=O` as the molecule, how does the inhibition read?
Its inhibition is 26.1%.

With `CC(C)c1cc(C(=O)N/N=C/C(Br)=C/c2ccccc2)n[nH]1` as the molecule, how does the inhibition read?
The inhibition was -26.4%.

With `OCCNc1nc(Nc2ccc(Cl)c(Cl)c2)nc2ccccc12` as the molecule, how does the inhibition read?
Its inhibition is 40.6% (active).

Which inhibition does the source give for `O=C(c1ccc[nH]c1=S)N1CCN(S(=O)(=O)c2ccc(Br)cc2Cl)CC1` here?
The inhibition was -16.3%.

Which inhibition does the source give for `O=C(/C=C/c1ccco1)NC(=S)Nc1ccccc1Br` here?
The inhibition was -8.41%.

With `CC(C)[C@@H](NC(=O)OC(C)(C)C)C(=O)NCC1CCC(C(=O)N[C@@H](Cc2ccccc2)C(=O)O)CC1` (stereo not given in full) as the molecule, how does the inhibition read?
Its inhibition is -37.5%.

For `O=C(CSc1nc2nccnc2c(=O)n1Cc1cccs1)Nc1ccccc1F`, which inhibition is on record?
Its inhibition is -11.4%.

For `O=C1NC(c2ccc(-c3ccccc3[N+](=O)[O-])o2)C(C(=O)c2ccc(Cl)cc2)C(O)(C(F)(F)F)N1` (stereo not given), which inhibition is on record?
Its inhibition is -16.8%.

Which inhibition does the source give for `COc1ccc(CC(=O)N/N=C(\C)c2ccccn2)cc1` here?
Its inhibition is -6.95%.

Which inhibition does the source give for `CCOC(OCC)c1ccc(/C=C\c2nccc(N)n2)cc1` here?
Its inhibition is -11.1%.

With `COCCCN1C(=O)C(=O)/C(=C(/O)c2ccc(S(=O)(=O)N3CCOCC3)cc2)C1c1ccc(F)cc1` (stereo not given) as the molecule, how does the inhibition read?
Its inhibition is -50.7%.

With `CN(C)c1nc(Nc2ccc(Cl)c(Cl)c2)nc(N(C)C)n1` as the molecule, how does the inhibition read?
Its inhibition is -4.12%.

With `O=C(CNC(=O)[C@@H]1Cc2ccccc2CN1)NC1CCCCC1` as the molecule, how does the inhibition read?
Its inhibition is 0.62%.

For `COc1cccc(NC(=O)Cn2cnc3sc(C)c(S(=O)(=O)N4CCN(C)CC4)c3c2=O)c1`, which inhibition is on record?
Its inhibition is 26.6%.

With `C=CCN(Cc1nc(-c2cc(OC)c3c(c2)OCO3)oc1C)C1CCS(=O)(=O)C1` (stereo not given) as the molecule, how does the inhibition read?
The inhibition was -27.8%.

For `Cc1ccn(CCC(=O)N2c3ccccc3CC2C)n1` (stereo not given), which inhibition is on record?
The inhibition was -9.3%.

With `Cc1cc([N+](=O)[O-])ccc1NC(=O)c1ccc(NC(=O)C(C)C)cc1` as the molecule, how does the inhibition read?
The inhibition was -1.34%.

With `O=CN1CCN(C(=O)c2ccc3c(c2)OCO3)CC1` as the molecule, how does the inhibition read?
The inhibition was -1.4%.

For `CC(C)C[C@H]1CN=C(Nc2ccccc2)N1CC1CCCCC1`, which inhibition is on record?
The inhibition was 3.71%.

Which inhibition does the source give for `Cc1ccc(C(C(=O)NCC2CCCO2)N(C(=O)c2snc(C(N)=O)c2N)c2ccc(C(C)C)cc2)o1` (stereo not given) here?
Its inhibition is -41%.

With `CC(=O)NC(CC(=O)Nc1nc(-c2ccccc2)c(C(C)=O)s1)c1ccccc1` (stereo not given) as the molecule, how does the inhibition read?
The inhibition was -16.9%.

Which inhibition does the source give for `Cc1c(Cl)cccc1NC(=O)NCCCN1CCCC1=O` here?
Its inhibition is -5.46%.

With `CCN(CC)CCOc1ccc2c(c1)C(=NNC(=O)c1ccccn1)c1cc(OCCN(CC)CC)ccc1-2` as the molecule, how does the inhibition read?
The inhibition was 98.8% (active).

For `CC1CN(C(=O)CCC(=O)NCc2cccnc2)c2ccccc2O1` (stereo not given), which inhibition is on record?
Its inhibition is -10.2%.

With `O=C(O)c1ccc2c(=O)n3c(nc2c1)/C(=C/c1ccc(Cl)c([N+](=O)[O-])c1)CC3` as the molecule, how does the inhibition read?
Its inhibition is -14.2%.

With `O=C(CCN1CCc2ccccc2C(O)(c2ccccc2)C1)c1ccc2c(c1)OCCO2` (stereo not given) as the molecule, how does the inhibition read?
The inhibition was 13.1%.

For `CN1C(=O)/C(=C/c2ccc(C(=O)NC3CCCC3)cc2)Oc2ccccc21`, which inhibition is on record?
The inhibition was 1.1%.

For `O=S(=O)(NCC1CC1)c1ccc(F)c(Cl)c1`, which inhibition is on record?
Its inhibition is -2.55%.

With `O=C1c2ccccc2C(=O)c2c1cccc2N1CCN(CCO)CC1` as the molecule, how does the inhibition read?
Its inhibition is 53.2% (active).

For `CC(C)(C)c1ccc(/C=C/C(=O)NCCCn2ccnc2)cc1`, which inhibition is on record?
The inhibition was 4.7%.

With `CC(=O)c1sc(N/N=C/c2ccc(C(C)C)cc2)nc1C` as the molecule, how does the inhibition read?
The inhibition was 4.61%.

Which inhibition does the source give for `COc1ccc(CSc2nnnn2-c2ccc(O)cc2)cc1F` here?
Its inhibition is -6.37%.

Which inhibition does the source give for `CN1CCN(NC(=O)Nc2ccc(Br)cc2)CC1` here?
Its inhibition is -5.13%.

With `O=C(CCN1CCCO1)N1CCCC(N2CCN(c3cccc(C(F)(F)F)c3)CC2)C1` (stereo not given) as the molecule, how does the inhibition read?
Its inhibition is -34.6%.

With `CC(=O)Nc1ccc(NC(=O)COc2ncnc3ccccc23)cc1` as the molecule, how does the inhibition read?
The inhibition was -0.17%.

Which inhibition does the source give for `COCCNC(=O)c1ccc(S(=O)(=O)c2ccc(Cl)cc2)c(NC(C)=O)c1` here?
Its inhibition is 0.74%.

For `CCn1nnnc1SCC(=O)Nc1ccc(N(C)C)cc1`, which inhibition is on record?
Its inhibition is -4.25%.

For `COc1ccc(OC)c(C(C)NC(=S)Nc2ccc(S(=O)(=O)Nc3ncccn3)cc2)c1` (stereo not given), which inhibition is on record?
Its inhibition is -59.4%.

With `CC(CN1CCCCC1)c1ccccc1` (stereo not given) as the molecule, how does the inhibition read?
The inhibition was 4.77%.

For `CCn1c(=O)c(C(=O)NCc2ccc3c(c2)OCO3)c(O)c2ccccc21`, which inhibition is on record?
Its inhibition is -4.83%.
